# Compounds with a hit are over-represented: about 2.2% of the library has one in this group of screens.
# Rce1 inhib: yeast Rce1p protease inhibitors, primary screen, biochemical, fluorescence, cell-free homogeneous; calls only; yeast membranes, quenched prenylated peptide cleavage fluorescence; 0.27% of 290,000 active;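 active = fall in fluorescence gain of 50% or more versus controls, with final raw signal at or below 3038400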;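 note: plate controls were neutral control wells for no effect and wells lacking membranes for full effect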
# Target sequence (Q03530 whole entry, looked up): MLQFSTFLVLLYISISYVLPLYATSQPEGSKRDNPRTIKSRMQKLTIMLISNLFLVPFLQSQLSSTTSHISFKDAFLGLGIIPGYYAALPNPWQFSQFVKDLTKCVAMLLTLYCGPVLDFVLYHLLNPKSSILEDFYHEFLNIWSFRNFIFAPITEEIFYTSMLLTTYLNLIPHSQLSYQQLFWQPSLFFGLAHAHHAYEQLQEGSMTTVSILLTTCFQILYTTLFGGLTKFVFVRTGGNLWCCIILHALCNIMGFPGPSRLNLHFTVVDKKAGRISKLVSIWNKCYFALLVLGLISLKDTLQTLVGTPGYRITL
# M18AAP inhibitor: PfM18AAP inhibitors, malaria aminopeptidase, primary screen, biochemical, QFRET, recombinant enzyme | M18 aspartyl aminopeptidase (Plasmodium falciparum 3D7) | H-Glu-NHMec fluorogenic cleavage | inhibition, % at 7.35 µM | 1.2% of 290,000 active | AID 1822, 2009;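 active = inhibition above the campaign mean inhibition over all tested compounds plus 3 SD, cut at about 28% in these data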;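 note: 0% = plate median of test compound wells and 100% = 2 mM ZnCl2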
# PLCb3 inh: human PLC-beta3 inhibitors, primary screen, biochemical, fluorescence; 0.18% of 370,000 active; AID 720704, 2013; 1-phosphatidylinositol 4,5-bisphosphate phosphodiesterase beta-3 (Homo sapiens), Q01970; Purified PLC-beta3, fluorogenic substrate; inhibition, % at 12.2 µM;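 note: 0% = median of compound wells on plate and 100% = full blocker control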
# NPR1 activator: GC-A stimulated cGMP production enhancers – HEK293 GC-A cells, cGMP TR-FRET, EC30 ANP, primary screen. Atrial natriuretic peptide receptor 1 (Homo sapiens), P16066. 0% at EC30 ANP, 100% saturating ANP. activation, % at 10 µM. 0.14% of 370,000 active. AID 1671463, 2021; in the data active = activation above about 40%
# PLC-gamma1 inh: PLC-gamma1 enzyme inhibitors, primary screen, biochemical, fluorescence, purified enzyme; 1-phosphatidylinositol 4,5-bisphosphate phosphodiesterase gamma-1 (Homo sapiens), P19174; fluorogenic substrate; inhibition, % at 12.2 µM; 0.84% of 370,000 active; AID 720700, 2013; in the data active = inhibition above about 9.5%
# GC-B act: human GC-B receptor activators, primary screen, HEK293 GC-B cells, cGMP TR-FRET, EC30 CNP; Atrial natriuretic peptide receptor 2 (Homo sapiens), P20594; 0% at EC30 CNP, 100% saturating CNP; activation, % at 10 µM; 0.11% of 370,000 active; AID 1920062, 2024;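 active = activation at 10 µM reaching about 35% in either raw or pattern-adjusted values, limit read from the data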
# PLCgamma1 ctr: PLC-gamma1 enzyme inhibitors, counter-screen for PLC-beta3 inhibitor project, biochemical, fluorescence; shares compounds with PLC-gamma1 inh; purified PLC-gamma1, fluorogenic substrate; inhibition, % at 12.3 µM; 3.1% of 3,300 active; in the data active = inhibition above about 9.5%
# PLCbeta3 conf: PLC-beta3 inhibitor confirmation, biochemical, fluorescence, purified enzyme. shares compounds with PLC-gamma1 inh. fluorogenic substrate fluorescence. inhibition, % at 12.3 µM. 1% of 3,300 active. AID 743261, 2014
# An asterisk follows results filed as active; i = inactive; nt = not tested or not shown; ! = not active in a repeat. Cut-off read from the data, not from the text of the source, unless noted: active = inhibition above about 11%; inactive = the rest.
SMILES,Rce1 inhib,M18AAP inhibitor,PLCb3 inh,NPR1 activator,PLC-gamma1 inh,GC-B act,PLCgamma1 ctr,PLCbeta3 conf
COc1ccccc1N(CC(=O)Nc1cccc(C(F)(F)F)c1)S(C)(=O)=O,i,-1,-1,-5,1,0,nt,nt
CC(NC(=O)c1ccccc1Cl)C1COc2ccccc2O1 (stereo not drawn),i,-7,13*,-1,7,3,1,1
CCOC(=O)C(C(=O)NCCCN1CCOCC1)C1CCCCC1 (stereo not drawn),i,-4,2,4,1,4,nt,nt
O=C(CN1C(=O)NC2(CCCCCCC2)C1=O)NCc1ccc(Cl)cc1,nt,nt,-4,-2,12*,3,-5,-3
COc1ccc(NS(=O)(=O)c2cccc(C(=O)NCCCn3ccnc3)c2)cc1,i,nt,3,0,11*,-1,-4,-7
Nc1cc([N+](=O)[O-])ccc1O,i,24,-1,-8,2,1,nt,nt
CCn1c(CNc2ccc(F)cc2)nnc1SCC(=O)Nc1ccccc1OC,i,3,5,-6,11*,-5,-7,-2
COc1ccc(-n2c(C)nn(C)c2=O)cc1,i,-1,8,-2,9.9*,-2,-9,-2
COc1ccc(C(=O)NC(=S)Nc2cccc(NC(=O)c3ccco3)c2)cc1[N+](=O)[O-],i,-12,5,0,13*,3,-1,1
COc1ccc(NC(=O)c2sc3cc(C(F)(F)F)cnc3c2-c2cccs2)cc1,i,-4,1,1,11*,6,-26,-25
COc1c(Cl)cc(Br)c(OC)c1C(=O)NC(=O)Nc1nc(C)cc(C)n1,nt,4,1,0,11*,-2,-2,-1
C[C@H]1C(=O)CC[C@@]23CCCN2C(=O)CCC[C@@H]13,nt,nt,3,1,3,3,nt,nt
COc1ccc(S(=O)(=O)N(C)CC(=O)Nc2ccc(C(N)=O)cc2)cc1OC,i,-3,-1,3,1,2,nt,nt
CCOc1ncccc1C(=O)NCCN1C(=O)S/C(=C/c2cccs2)C1=O,i,-4,9,-4,13*,-2,-2,2
CC(O)[C@H]1CNCCN1CC1(c2ccccc2)CC1 (stereo partly drawn),i,nt,10,-1,5,2,nt,nt
CCOC(=O)N1CCN(C(=O)c2ccc(N(Cc3ccc(C)cc3)S(C)(=O)=O)cc2)CC1,i,1,10,-1,12*,3,-6,-6
O=C(Nc1ccc(F)cc1F)Nc1ccc(F)cc1F,i,-1,1,3,2,1,nt,nt
COCCCNCCCCOc1ccc(Br)cc1Cl,i,-3,2,-1,3,-8,nt,nt
O=C(N/N=C/c1ccc(Cl)cc1Cl)c1ccc(-n2cnnn2)cc1,nt,nt,-9,-10,-2,-12,nt,nt
COc1ccc(/C=C\c2nc(=O)c3ccccc3o2)cc1,i,0,-19,2,-19,-3,nt,nt
COc1cccc(CNn2c(-c3cccc(C)c3)nc3ccccc3c2=O)c1,i,1,11*,-6,5,4,-8,-7
Cc1cc(C)c(NC(=O)Nc2ccccc2)c(Cl)c1,i,1,13*,3,7,6,-6,0

# High-throughput results from PubChem.
